This note sets out measurements from ChEMBL document CHEMBL4513216, “Probing the Open Global Health Chemical Diversity Library for Multistage-Active Starting Points for Next-Generation Antimalarials” (ACS Infect Dis, 2020).

Screen size: about 69,000 compounds; about 8,600 (12%) showed an effect of 50% or more. The sample holds strong results, similar compounds and a random draw of the others, so the mix is not that of the screen.

For this assay, the system named is Plasmodium berghei. Briefly: Screen against P. berghei liver stage (PbLuc), transformed with Luciferase, at 10uM. It counts as functional, HepG2. As to conditions: tested at 10 uM.
Take `CCC1=N[C@@]2(CC[C@@H]3CN(C(=O)NCc4ccccc4C)C[C@@H]32)C(=O)N1`: the INHIBITION is 70.7%.

For the molecule `CNC(=O)c1cc2c(nc1NCC(C)C)CCN(S(=O)(=O)C1CC1)CC2`, the INHIBITION was determined as -6.75%.

With `C[C@]1(O)CN(Cc2cccc(C(=O)O)c2)CC[C@@H]1Oc1cccc(F)c1`, the INHIBITION is 17.4%.

Take `Cc1nc(CN(C)C2CCN(CC3CCCC3)C2)no1` (stereo unspecified): the INHIBITION is on record as -22.9%.

With `CCCS(=O)(=O)NC1CCN(c2cccc(F)c2C#N)CC1`, the INHIBITION was 25.4%.

Consider `COc1cccc(CNC(=O)c2ccccc2-n2cc(CN)cn2)c1`, for which the INHIBITION is 5.11%.

For `CN(Cc1cccnc1)CC1CC12CCCC2` (stereo unspecified), the INHIBITION came to 60.9%.

In the case of `CN(C)S(=O)(=O)N1CCCC(c2cccc(Cc3ccc(F)cc3)n2)C1` (stereo unspecified), the INHIBITION is 96%.

Consider `O=c1c(Cc2ccccc2)c(O)ccn1Cc1ccco1`, for which the INHIBITION is 34%.

As for `CCCn1nc2c(cc1=O)CN(Cc1nc(C)c(C)o1)CC2`, the INHIBITION was 14.1%.

Regarding `CCc1cc(CNC(=O)N(C2CC2)C(C)c2ccco2)on1` (stereo unspecified), the INHIBITION is 3.3%.

For the molecule `COc1ccc(C(=O)NCCCNc2ccc(C(F)(F)F)cn2)cc1`, the INHIBITION was 34.15%.

Consider `NC(=O)C1=NC2=NS(=O)(=O)c3ccccc3N2N1Cc1ccccc1Cl`, for which the INHIBITION was 30.8%.

`COc1cccc2c1OCC(NCCCOc1cccnc1)C2` (stereo unspecified): the INHIBITION is 14%.

As to `CCN(CC)C(=O)CSc1nc2nc(C)ccc2o1`, the INHIBITION was -4.76%.

Take `Cc1nc2ccccc2c(=O)n1CCC(=O)N1CCCCCC1`: the INHIBITION was found to be 1.05%.

Take `Cn1cc(C(=O)N2CC[C@@H]3[C@@H]2CCN3Cc2ccccc2)cn1`: the INHIBITION is recorded as 5.44%.

On to `CC(C)(O)CN1CC(C)(C)CN(C(=O)CCc2ccccc2)CC1=O`, for which the INHIBITION turned out to be 44.9%.

`CCC1(CC)C(=O)NC(=O)N=C1Nc1ccc(C)cc1`: the INHIBITION was 27.5%.

As for `CS(=O)(=O)NCc1cc2n(n1)CCCN(Cc1nc3ccccc3[nH]1)C2`, the INHIBITION is given as 20.1%.

As to `CNS(=O)(=O)c1ccc(CNC(=O)N2CCOC(C)C2)cc1` (stereo unspecified), the INHIBITION is given as 50%.

As to `CCN(C)c1ncnc2c1CCN(C(=O)c1cccn1C)CC2`, the INHIBITION stood at 52%.

Take `CN(C)CCn1c2c(ccc1=O)CC(NCc1cccnc1)CC2` (stereo unspecified): the INHIBITION was found to be 34.9%.

Turning to `Cc1ccc(N2CCC3(CCN(C(=O)C4CCOC4)CC3)CC2)nn1` (stereo unspecified), the INHIBITION is -45.8%.

For the molecule `Cc1noc([C@]23COC[C@H]2CN(C(=O)N2CCCC2)C3)n1`, the INHIBITION stood at 15.8%.

In the case of `N#Cc1cccnc1NCc1cccnc1N1CCC(C(N)=O)CC1`, the INHIBITION is -0.182%.

As for `CCC(C(=O)NCC1CCN(c2ccncc2)CC1)N(C)C` (stereo unspecified), the INHIBITION worked out at 34.9%.

`COc1ccc(Oc2ncccc2C(N)=O)cc1CN1CCCC1`: the INHIBITION is 51.2%.

As to `NC(=O)C1CCN(C(=O)CCSCc2ccccc2)CC1`, the INHIBITION came to 17.2875%.

Take `CC(C)c1ncc2c(n1)CN(CC(=O)Nc1ccc(Cl)cn1)CC2`: the INHIBITION worked out at 0.914%.

As to `Cc1c(-c2cc(C(F)F)nc3sc(C(N)=O)c(N)c23)cnn1C`, the INHIBITION came out at -17.2%.

`C/C=C(\C)CN1C[C@@H](NC(=O)c2ccc(F)c(F)c2)C[C@H]1C(=O)NCC`: the INHIBITION amounted to 52%.

As for `Cn1cc(-c2c(C#N)c(N)nc3c2CCc2[nH]ccc2-3)cc1C#N`, the INHIBITION is given as 50%.

`COc1ccc(C)cc1CC(=O)NS(=O)(=O)c1ccc(C(N)=O)cc1`: the INHIBITION came to -2.19%.

For the molecule `CSCC(=O)N[C@H]1CN(CC2CCOCC2)C[C@@H]1c1ccccc1`, the INHIBITION was found to be -69.6%.

In the case of `CN(C)[C@@H]1CN(C(=O)COc2cccc(F)c2)C[C@H]1O`, the INHIBITION amounted to 54.5%.

With `COc1ccc(Cl)cc1NCC(=O)NCCNc1ncccn1`, the INHIBITION is 45.7%.

Regarding `COCC(C)Nc1ccc(-c2nc(Cc3ccc(F)cc3)no2)cn1` (stereo unspecified), the INHIBITION is 49%.

Regarding `CC1CN(C)CCN1C(=O)COc1cccc(Oc2ccccn2)c1` (stereo unspecified), the INHIBITION is 61.2%.

Consider `OC1CCN(CCCNc2nccc(C3CCCC3)n2)CC1`, for which the INHIBITION is 31.4%.

As to `COCCCNc1ncnc2c1CCN(C(=O)CC1C=CCC1)CC2` (stereo unspecified), the INHIBITION is reported as 48.2%.

Consider `Cc1ccccc1OCCC(=O)N1CCC(c2nncn2C)CC1`, for which the INHIBITION stood at -4.94%.

Take `CN(Cc1cnn(-c2ccccc2)n1)C1CCCN(c2cccnn2)C1` (stereo unspecified): the INHIBITION turned out to be -19.4%.

As for `N#Cc1cccnc1N1CCCN(C(=O)CCc2nccs2)CC1`, the INHIBITION is -19.4%.

As for `O=C(CCc1cc(O)no1)N1CCC(Cc2ccc(F)cc2)CC1`, the INHIBITION was determined as -3.12%.

In the case of `O=C(C1CCOCC1)N1C[C@@H]2CN(Cc3ccsc3)CCO[C@@H]2C1`, the INHIBITION was 22.9%.

For the molecule `Cc1cc(CN2C[C@@H]3COC[C@]3(CNC(=O)c3ccsc3)C2)no1`, the INHIBITION was found to be -2.25%.

For `c1cnc(N2CCCC(Cc3nccs3)C2)nc1` (stereo unspecified), the INHIBITION came to 11.685%.

Take `CCCc1nc(CNC2(c3nccs3)CCCC2)cs1`: the INHIBITION is reported as -15.4%.

With `CC(C)CCCNC(=O)Nc1ccc(C(N)=O)c(Cl)c1`, the INHIBITION is -49.5%.

As for `CC(CNC(=O)c1ccc(=O)[nH]n1)N1CCc2ccccc21` (stereo unspecified), the INHIBITION came out at 53%.

As to `COCC(=O)N1CCCC2(CCN(c3ccsc3)C2=O)C1` (stereo unspecified), the INHIBITION is 37%.

Consider `Cc1cc(C)nc(Nc2cc(C3CCCN(C)C3)nc(C)n2)n1` (stereo unspecified), for which the INHIBITION came to 46.1%.

Take `COCCN1CC(c2cc(O)nc(NC(C)C)n2)CC1=O` (stereo unspecified): the INHIBITION is given as -17.7%.

As for `O=C(Nc1ccc(Br)cc1F)c1ccc(N2CCOCC2)nn1`, the INHIBITION is 52.3%.

As to `CCc1ncc(CNCc2cccnc2N(C)C)cn1`, the INHIBITION is given as -0.29%.
